Reference: PubChem BioAssay AID652054 (National Center for Advancing Translational Sciences (NCATS), 2013)
In all, about 360,000 compounds went through this assay and about 9,100 (2.5%) were called active. Another 4% or so got no clear call; they are omitted. This excerpt belongs to a sample that is enriched for actives. A number with no mark means an inactive call. Cut-off read from the data, not from the text of the source: active = max response below about -50%; inconclusive = no clear call, values can overlap the other calls; inactive = above that.

Target: D(3) dopamine receptor (Homo sapiens) (UniProt P35462)
Sequence (P35462 whole entry, looked up): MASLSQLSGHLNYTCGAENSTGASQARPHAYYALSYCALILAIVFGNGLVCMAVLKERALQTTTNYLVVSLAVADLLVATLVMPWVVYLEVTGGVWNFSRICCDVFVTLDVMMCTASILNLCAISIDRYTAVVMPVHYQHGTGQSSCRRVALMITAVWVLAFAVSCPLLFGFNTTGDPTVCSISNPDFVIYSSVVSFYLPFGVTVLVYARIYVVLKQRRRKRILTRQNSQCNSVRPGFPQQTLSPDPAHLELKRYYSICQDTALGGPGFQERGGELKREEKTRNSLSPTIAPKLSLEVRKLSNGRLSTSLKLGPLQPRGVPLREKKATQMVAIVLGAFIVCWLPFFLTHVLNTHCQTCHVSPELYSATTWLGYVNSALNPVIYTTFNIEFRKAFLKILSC
Test: qHTS of D3 Dopamine Receptor Antagonist: qHTS
Conditions: D3R cells, DiscoveRx beta-arrestin luminescence, antagonist mode; stronger effect = lower value
Procedure, shortened: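 Cells plated overnight at 1500 cells/well, then exposed to library compounds with dopamine controls for 90 minutes at 37 degrees C. DiscoveRx reagent added for 30–60 minutes at room temperature; luminescence read, quantitative HTS format.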
% is set by controls: 0 for no effect and ±100 for the full control effect.

Structure (SMILES)	max response, negative = inhibition
CCCCC(=O)N(c1ccc(OC)cc1)C1C=CS(=O)(=O)C1 (stereo unspecified)	-109% (active)
CCCCOCCCNC(=O)C[C@@H]1C[C@@]2(C(=O)OCC)CCCC=C2N(CCC2=CCCCC2)C1=O	2.81%
COc1ccc(NC(=O)C2CCC(CNC(=O)[C@@H]3Cc4ccccc4CN3)CC2)cc1 (stereo partly specified)	-8.86%
O=C(Nc1ccc(Cl)cc1)c1csc([C@H]2C[C@H](O)[C@@H](CO)O2)n1	0%
CC(CCc1ccccc1)NC(=O)c1ccc(Br)o1 (stereo unspecified)	-10.2%
OCCN1CCN(C(=S)c2ccc(-c3ccccc3)cc2)CC1	-6.47%
CCOc1ccc(C(=O)Nc2nccs2)cc1[N+](=O)[O-]	2.71%
CCOC(=O)C1CCN(C(c2cc3cc(C)cc(C)c3[nH]c2=O)c2nnnn2C2CCCCC2)CC1 (stereo unspecified)	18.8%
CCCCc1nc2ccc(F)cc2cc1C	20.6%
O=C(NC1CCN(Cc2ccccc2)CC1)c1ccccc1F	-72.3% (active)
CCOC(=O)N1CCN(CCC(=O)Nc2cc(OC)ccc2OC)CC1	2%
CC1(C(=O)NS(=O)(=O)c2ccc3ccccc3c2)CCN1C(=O)C1(c2ccc(Cl)cc2)CCC1 (stereo unspecified)	-21.3%
CCCCCOc1ccc(/C=C/C(=O)NCCc2nc3ccccc3[nH]2)cc1OC	53.6%
CC(C)Cc1nc(N2CCOCC2)c(C#N)c2c1CCC2	36.7%
CC1(C(=O)O)CCN1C(=O)/C=C/c1ccccc1 (stereo unspecified)	0%
COc1ccc(OC)c(NC(=O)C2(C)CCN2C(=O)Cc2ccccc2)c1 (stereo unspecified)	19.2%
COc1cc(C)c(C)cc1S(=O)(=O)N1CCCc2ccccc21	-64.6% (active)
OC[C@@H]1CN(Cc2ccc(-c3ccccc3)cc2)C[C@H](n2cnc3c(NC4CCCC4)ncnc32)O1	36%
N=c1c2c3c(sc2ncn1CCCN1CCOCC1)CCCCC3	8.56%
Clc1ccc(-n2nnnc2CN2CCCCC2)cc1Cl	-19.7%
S=c1c2[nH]cnc2ncn1CCSc1ncnc2nc[nH]c12	-78.7% (active)

Structure (SMILES)	max response, negative = inhibition
CCn1cc(C(=O)NCCCN2CCCCCC2)c(=O)c2cc(S(=O)(=O)N3CCc4ccccc4C3)ccc21	-2.35%
CCc1nc(NCCO)c(C#N)c2c1CCCC2	-13.6%
C[C@@H]1CN([C@H](C)CO)S(=O)(=O)c2ccc(C#CC3CCCCC3)cc2O[C@H]1CN(C)C(=O)Cc1ccncc1	-18.9%
COc1ccc(C(CNC(=O)c2ccc(S(=O)(=O)Nc3ccccc3C)cc2)N2CCOCC2)cc1 (stereo unspecified)	-0.45%
Cc1ccc([C@@H]2CC(=O)[C@@H]3CN(S(=O)(=O)c4ccc(C)cc4)[C@H](c4ccccc4F)C[C@@H]3N2S(=O)(=O)c2ccc(Cl)cc2)cc1	4.51%
COc1cccc(NC(=O)N(C)C[C@@H]2Oc3ncc(Br)cc3C(=O)N([C@@H](C)CO)C[C@H]2C)c1	-24.9%
COc1cccc(CNC(=O)CCC2CCCN(Cc3ccc(OC(F)F)cc3)C2)c1 (stereo unspecified)	-23.3%
Cc1nnc(SCCCn2c(N3CCCCC3)nc3c2c(=O)[nH]c(=O)n3C)s1	17.6%
CCN1CCN(C(=O)c2cc3cc4ccc(OC)cc4nc3s2)CC1	-89.5% (active)
CCCC(=O)N1CCC1(C)C(=O)NCc1ccc(C(C)C)cc1 (stereo unspecified)	-6.82%
Cc1ccc(C(=O)NC2CCN(C(=O)N3CCOCC3)CC2)cc1	11.7%
Cc1ccc(OCCCC(=O)N2CCOCC2)c(C)c1	4.43%
Cc1ccc(N(C(=O)Cc2cccs2)C2C=CS(=O)(=O)C2)cc1Cl (stereo unspecified)	9.44%
O=C(OCc1ccccc1)N1CCC2CC1c1cc(N3CCN(S(=O)(=O)c4cc(Cl)cc(Cl)c4)CC3)ccc12 (stereo unspecified)	-1.81%
CC(C)(C)CC(=O)Nc1nc(C(N)Cc2ccc(C(F)(F)F)cc2)cs1 (stereo unspecified)	0%
C[C@@H](NC(=O)OC(C)(C)C)c1nnc(S(=O)(=O)Cc2ccccc2)o1	-110% (active)
CC(C)(C(=O)N1CCC1(C)C(=O)NS(=O)(=O)c1ccc(Br)cc1)c1ccccc1 (stereo unspecified)	11.9%
CC(NCc1nc2ccccc2n1C)C12CC3CC(CC(C3)C1)C2 (stereo unspecified)	-77.6% (active)
O=C(COC(=O)/C=C/c1ccc(Cl)cc1)NC1CCS(=O)(=O)C1 (stereo unspecified)	-20.8%
CCN(CC)c1ncnc2c1ncn2[C@H]1CN(Cc2cccs2)C[C@@H](CO)O1	-18.3%
Cc1ccc(-c2nc(CS(=O)CC(=O)NC3CCCC3)c(C)o2)cc1 (stereo unspecified)	12.9%

Structure (SMILES)	max response, negative = inhibition
O=C(Nc1cc(S(=O)(=O)Nc2ccc(Cl)cc2)ccc1O)c1ccc(F)cc1F	-59.6% (active)
CC(C)(C)S(=O)N1Cc2cc(C(=O)NCCCN3CCOCC3)nc(-c3cccc(-c4cc5ccccc5o4)c3)c2[C@H]1CCO (stereo partly specified)	9.3%
Nc1nc2ncccn2c1-c1ccccc1	-1.52%
CCC1CCCCN1C(=S)NC(=O)c1ccco1 (stereo unspecified)	-122% (active)
CN1C(=O)/C(=N/OC(=O)c2ccccc2Br)c2ccccc21	0.409%
S=C(NCCc1ccccc1)N1CCn2cccc2C1c1ccncc1 (stereo unspecified)	6.2%
CCS(=O)(=O)c1ccc(O)c(NC(=O)COc2ccc(Cl)cc2)c1	0.528%
O=C(c1ccc(Br)o1)N1CCN(CCOc2ccccc2)CC1	27.8%
Cc1cccc(NC(=O)/C=C/c2ccc3c(c2)OCO3)n1	-14.5%
COc1ccc(/C=N/NC(=O)c2ccc3c(c2)OCCO3)c(OC)c1	-64.3% (active)
NC(Cc1ccccc1)c1csc(Nc2cc(Oc3ccccc3)ncn2)n1 (stereo unspecified)	9.45%
COc1cc2c(cc1OC)C(C(C)C)=NC(C)(C)C2	-19.9%
S=C(NN=Cc1ccccn1)Nc1ccccn1	-27%
COc1ccc(NC(=O)CSc2nnnn2-c2cccc(OC)c2)cc1	26.1%
Cc1ccc(NC(=S)N(CCN2CCCCC2)Cc2ccco2)cc1C	-70.4% (active)
O=C1CCC(=O)N1CCC(=O)N(C(=O)NC1CCCCC1)C1CCCCC1	14.6%
COCCSc1nnc(NC(=O)CCS(=O)(=O)Cc2ccccc2)s1	0.795%
O=C(Nc1nccs1)C1CCCN1S(=O)(=O)c1cccc2cccnc12 (stereo unspecified)	-56.6% (active)
Cc1cc2oc(C(=O)Nc3c(C)n(C)n(-c4ccccc4)c3=O)c(C)c2cc1Cl	-21.8%
